Screens as filed in PubChem.
Hits are enriched below; roughly 21% of the tested compounds scored in any of these assays.
ClpP mod: qHTS Assay for Activators of ClpP | ATP-dependent Clp protease proteolytic subunit (Bacillus subtilis (strain 168)), P80244 | purified B. subtilis ClpP, FRET peptide cleavage, 20 min | Potency, µM (titrated, usually from 57.5 µM), for the others: at the highest dose activity change, negative = active | 340,000 tested, 1.9% active | AID 651965, 2013; active means well fitted falling curve with a large enough effect; inconclusive means small, poorly fitted or top-dose-only effect; inactive means no such curve, though single readings can be large or run the other way; further: potency means the concentration at half of the fitted maximal effect; the source files actives as falling curves though it sought activators and does not explain the sign; nearly all actives have a fitted effect of over 65% in size
Target sequence (P80244 whole entry, looked up): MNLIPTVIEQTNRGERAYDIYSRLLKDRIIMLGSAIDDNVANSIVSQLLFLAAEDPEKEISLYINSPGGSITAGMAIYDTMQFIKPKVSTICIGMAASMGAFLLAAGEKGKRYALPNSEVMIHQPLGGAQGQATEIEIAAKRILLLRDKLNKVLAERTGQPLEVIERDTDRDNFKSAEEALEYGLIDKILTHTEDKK
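Purified B. subtilis ClpP, 10 microg/mL final in Tris/HCl pH8 with KCl, BSA, glycerol and Tween-20, cleaved an Abz/nitrotyrosine-quenched decapeptide. Fluorescence (ex 320, em 430) was read at 0 and 20 min at room temperature. Delta was normalized to 5.8 microM ADEP and DMSO/no-enzyme controls.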
D3 antag: antagonists of human D3 dopamine receptor | D3R cells, DiscoveRx beta-arrestin luminescence, antagonist mode; hits give low values | max response, negative = inhibition, % | 360,000 tested, 2.5% active; in the data active means max response below about -50%; inconclusive means no clear call, values can overlap the other calls; further: on the % scale 0 is the no-effect control and ±100 the full control effect
Target sequence (P35462 whole entry, looked up): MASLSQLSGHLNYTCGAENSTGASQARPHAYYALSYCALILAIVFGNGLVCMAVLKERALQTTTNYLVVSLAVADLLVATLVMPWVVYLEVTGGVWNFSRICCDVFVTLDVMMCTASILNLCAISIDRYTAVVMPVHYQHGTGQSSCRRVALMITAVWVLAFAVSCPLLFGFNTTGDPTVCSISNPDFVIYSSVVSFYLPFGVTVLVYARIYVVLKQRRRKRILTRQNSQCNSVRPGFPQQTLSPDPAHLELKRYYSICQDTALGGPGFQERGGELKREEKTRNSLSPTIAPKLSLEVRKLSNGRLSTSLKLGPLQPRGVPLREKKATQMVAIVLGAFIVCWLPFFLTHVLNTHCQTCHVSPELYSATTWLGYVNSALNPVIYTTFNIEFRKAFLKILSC
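Cells plated overnight at 1500 cells/well, then exposed to library compounds with dopamine controls for 90 minutes at 37 degrees C. DiscoveRx reagent added for 30–60 minutes at room temperature; luminescence read, quantitative HTS format.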
DRD3 agonist: D3 dopamine receptor (human) agonism; D3R DiscoveRx beta-arrestin cells, luminescence, 90 min; max activation, %; 410,000 tested, 0.58% active; AID 652048; in the data active means max activation above about 30%; further: 0% is about no effect
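Agonist mode: compounds and dopamine controls were applied to plated cells for 90 min at 37 degrees C after an overnight attachment at 1500 cells/well. Luminescent read-out followed 30 - 60 minutes at room temperature with DiscoveRx detection reagent.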
TDP1 cell CPT: DT40-hTDP1 cell growth loss with CPT; 420,000 tested, 12% active; Potency, µM (top dose mostly 46.2 µM), without a hit: at the top dose activity change, negative = growth inhibition, most hits filed as inhibitors; AID 686979; chicken DT40 Tdp1-/-;hTDP1 cells + 20 nM CPT, ATP luminescence, 48 h; further: potency means the concentration at half of the fitted maximal effect; on the % scale 0 is the no-effect control and ±100 the full control effect; nearly all actives have a fitted effect of over 55% in size
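Cell growth measured by CellTiter-Glo luminescence after a minimum 48 h, 37 C compound exposure with 20 nM CPT in Tdp1-knockout DT40 cells stably expressing hTDP1, seeded 400/well; qHTS titration format.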
TDP1 cell noCPT: qHTS for Inhibitors of human tyrosyl-DNA phosphodiesterase 1 (TDP1): qHTS in cells in absence of CPT; DT40 Tdp1-/- hTDP1 cells, no CPT, ATP luminescence, 48 h; Potency, µM (titrated, usually from 46.2 µM), without a hit: top-dose activity change, negative = growth inhibition, actives largely listed as inhibitors; 420,000 tested, 15% active; further: potency means the concentration at half of the fitted maximal effect; on the % scale 0 is the no-effect control and ±100 the full control effect; nearly all actives have a fitted effect of over 55% in size
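A cellular qHTS used chicken DT40 cells lacking endogenous Tdp1 but carrying stably transfected human TDP1. Compounds were applied without camptothecin, and cell growth kinetics were judged by ATP-dependent luminescence after ≥48 hr.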
IL1B secr inh: inhibitors of inflammasome signaling (IL-1 beta secretion); THP-1 LPS/ATP IL-1B secretion, AlphaLISA, 16 h; hits give low values; activity change, % at 57.5 µM; 360,000 tested, 4.7% active; AID 743279; in the data active means activity change below about -50%; inconclusive means mostly about -30% to -49%; further: on the % scale 0 is the no-effect control and ±100 the full control effect
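Secreted IL-1B measured by AlphaLISA bead assay after 16 h compound exposure of THP-1 cells; compounds (final up to 57.5 uM) added 1 h before LPS (250 ng/mL) and ATP (1.25 mM) stimulation; lower signal means less secretion.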
Numbers without * were called inactive; ? = inconclusive; . = no result given; [ ] = dose if it differs, or a comment. Unless noted, the call rests on the fitted dose curve; in most records, active means well fitted inhibition curve with a large enough effect; inconclusive means small, poorly fitted or top-dose-only effect; inactive means flat fitted curve, though single readings scatter.

SMILES | ClpP mod | D3 antag | DRD3 agonist | TDP1 cell CPT | TDP1 cell noCPT | IL1B secr inh
COc1ccc(CC(=O)N(CCC2=CCCCC2)c2c(N)n(Cc3ccccc3)c(=O)[nH]c2=O)cc1OC | -0.9% | 7.9 | -8.8 | -16.0% | -11.5% | -21.1
Cc1sc2c(c1C)c(=O)n(-c1cccc(C(F)(F)F)c1)c(=O)n2Cc1ccc(F)cc1 | -0.8% | . | -6.1 | ? | ? | .
C[C@@H](CN1CCC[C@H]1CN1C(N)=NC[C@@H]1Cc1ccccc1)N1C[C@@H](Cc2ccccc2)N(CCc2ccc(Cl)c(Cl)c2)C1=N | 1.4% | -53.1* | -48.4 | ? | ? | -65.9*
Cc1ccccc1C1=C/C(=C(\SS/C(C(=O)c2ccc(OCC(=O)O)c(Cl)c2Cl)=C2\C=C(c3ccccc3C)SS2)C(=O)c2ccc(OCC(=O)O)c(Cl)c2Cl)SS1 | 2.4% | -21.8 | -1.2 | 5.2% | 12.7% | ?
COCCNS(=O)(=O)c1ccc(C2CNC(=O)C2)cc1 (configuration not stated) | 0.9% | 7.4 | 2.8 | 7.1% | -2.3% | -0.5
CCOc1ccccc1/C=C/c1onc(C)c1S(=O)(=O)N1CCC(C(=O)NC)CC1 | 4.6% | 7.3 | -9.6 | ? | ? | 27.3
CC(=O)c1ccc(OCC(O)CN2CCN(S(=O)(=O)c3c(C)cc(C)cc3C)CC2)cc1 (configuration not stated) | 20µM* | 9.5 | 0.0 | ? | ? | 17.3
Cc1nccc2[nH]c(=O)c(C(=O)NC3CCCCC3C)cc12 (configuration not stated) | -5.9% | 0.4 | 3.6 | ? | 16.4µM* | -8.9
Cc1cccc(C)c1NC(=O)Cn1cc(C=O)c2ccccc21 | 0.3% | 4.2 | 8.3 | 20.6µM* | 8.2µM* | 34.9
CCOc1ccc(NS(=O)(=O)c2ccc(C(=O)NC3CCC(O)CC3)cc2)cc1 (configuration not stated) | 1.1% | -12.6 | -14.0 | -26.1% | -10.3% | 19.1
COc1ccccc1CNc1nc(NCc2ccc(NC(C)=O)cc2)c2sccc2n1 | -12.8% | ? | -12.6 | ? | -29.2% | -9.3
COc1ccccc1N1CCN(C(=O)c2cccc(S(=O)(=O)N3c4ccccc4CC3C)c2)CC1 (configuration not stated) | -3.1% | -26.9 | -5.4 | 23.1µM* | ? | .
C[C@H](CO)N1C[C@H](C)[C@H](CN(C)Cc2ccncc2)Oc2cc(-c3ccccc3F)ccc2S1(=O)=O | 0.5% | 21.7 | -3.7 | 14.6µM* | 23.1µM* | -28.7
O=C(CCS(=O)(=O)c1ccccc1)Nc1nc(-c2ccc(F)cc2)cs1 | . | -0.7 | 5.4 | ? | ? | -76.6*
C[C@]12c3[nH]c4ccc(Cl)cc4c3CCN1C(=O)[C@@H](CC(=O)NCc1ccco1)C[C@@H]2C(=O)N1CCOCC1 | 1.1% | -20.3 | 11.9 | 18.4µM* | 20.6µM* | -3.1
O=C(NC1CCCC1)c1cc(S(=O)(=O)N2CCOCC2)c(Cl)cc1Cl | . | -6.4 | -6.5 | -10.4% | -21.5% | -8.5
COCCNc1nc(NCc2ccccc2)nc2ccsc12 | -14.2% | -1.4 | -17.4 | 20.6µM* | 9.2µM* | -25.8
C=CCn1c(SCCCc2ccccc2)nc2c1c(=O)[nH]c(=O)n2C | 0.2% | 49.6 | 5.6 | ? | 25.9µM* | 53.9
CCCn1c2ccccc2c2cnn(CC(=O)NCCc3ccc(OCC)cc3)c(=O)c21 | -10.3% | . | 0.1 | ? | 23.1µM* | .
c1ccc(Nc2nc(NCC3CCCO3)c3ccccc3n2)cc1 (configuration not stated) | . | 10.2 | -2.9 | 3.66µM* | 3.26µM* | -100.8*
CC(=O)N1CCN(C(=O)COC(=O)/C=C/c2ccccc2[N+](=O)[O-])CC1 | 1.5% | 0.0 | 4.1 | -19.9% | 3.3% | 9.5
Cc1ccc(NC(=O)c2oc3ccc(S(=O)(=O)N4CCOCC4)cc3c2C)cc1C | ? | 29.7 | 12.5 | ? | -18.0% | 20.2
O=C(COC(=O)c1ncc(Cl)c(Cl)c1Cl)Nc1ccc(Cl)cn1 | -4.2% | -8.2 | -16.6 | -9.4% | -8.6% | 4.3
CN(Cc1ccco1)C(=O)Cn1nc(-c2ccc(Cl)cc2)ccc1=O | -15.3% | 0.7 | -11.0 | ? | ? | -7.2
CCOC(=O)C(C(C)=O)C(c1ccc(OCCC(C)C)cc1)C(C(C)=O)C(=O)OCC (configuration not stated) | -2.1% | 6.1 | 4.1 | ? | 16.4µM* | -2.6
SMILES | ClpP mod | D3 antag | DRD3 agonist | TDP1 cell CPT | TDP1 cell noCPT | IL1B secr inh
O=C(COC(=O)Cn1cnc2ccccc2c1=O)Nc1ccccc1OC(F)F | . | -4.0 | 2.7 | ? | -25.5% | -1.9
COc1ccccc1NC(=O)C(=O)N/N=C(\C)CC(=O)Nc1ccc(OCc2ccccc2)cc1 | 0.1% | -29.5 | 3.0 | -26.4% | ? | 3.9
Cc1ccc2c(c1)oc(=O)n2CC(=O)c1ccccc1 | -0.1% | 3.7 | 6.5 | 5.7% | -0.4% | -23.7
COc1ccc(C(=O)NCc2ccncc2)cc1S(=O)(=O)N1CCOCC1 | -2.7% | 9.8 | -9.5 | -12.2% | -4.1% | 1.3
COc1ccc(N=CC2=C(O)CC(c3ccccc3)CC2=O)c(OC)c1 (configuration not stated) | -0.8% | -14.7 | -9.5 | 18.4µM* | 14.6µM* | 4.2
CCC1C(=O)NCCN1Cc1ccc2c(c1)CN(Cc1cccc(OC)c1)CCO2 (configuration not stated) | . | . | . | 11.9%[9.04 µM] | -3.9% | .
CCc1ccc(C(O)(CC(C)C)C(CN2CCOCC2)c2ccccc2)cc1 (configuration not stated) | -0.7% | -8.6 | -1.2 | ? | ? | -7.2
CCN1CCN(c2cc(C)c3cc(NC(=O)/C=C/c4ccc(OCCC(C)C)cc4)ccc3n2)CC1 | -10.8% | . | -3.4 | 4.61µM* | 4.11µM* | .
CCCOc1ccc(Cc2c(Cl)nc(SC)nc2N(C)C)cc1 | . | -11.5 | 0.2 | ? | 14.6µM* | -25.9
COc1ccc2[nH]c3c(c2c1)CC(C)NC3=O (configuration not stated) | 4.5% | -3.2 | 0.9 | ? | 7.31µM* | ?
C[C@@H]1C[C@@H]2OC(=O)[C@]3(C)[C@H]2[C@@H](OC3(C)O)[C@]2(C)C(=O)C=C[C@H]12 (some centres not stated) | ? | -53.2* | -21.1 | 18.4µM* | ? | -90.3*
O=C(CSc1ncnc2ccccc12)Nc1ccc2c(c1)OCO2 | -1.6% | 42.8 | 2.2 | ? | ? | -64.6*
Cc1ccccc1C(=O)NNC(=O)CCCCC(=O)NNC(=O)c1ccccc1C | . | 2.8 | -3.1 | 6.6% | 3.0% | 12.4
S=C(NCc1ccccc1)Nc1ccc2ccccc2c1 | -0.7% | 2.9 | 5.6 | 9.7% | 2.1% | -76.1*
